Source: the supplement of paper PMC11417369
± gives the standard deviation of the averaged measurements. Over roughly 25,000 sequences, “ln(normalized median fluorescence intensity)” has its median near 10; the highest 2% begin near 12. This excerpt belongs to a sample that is enriched for the highest values.

The sequences below were run on PfAP2-G AP2 domain (GST-tagged) (assay: gcPBM binding intensity (ln(normalized median fluorescence intensity)); higher = stronger DNA binding).
In short: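 Each value is the highest Masliner-normalised natural-log median intensity across replicate spots of either orientation of a probe. The probes were primer-extended double-stranded 36-bp intergenic genomic sequences on an Agilent 4 × 180k array, alongside negative controls, exposed for 1 h to GST-tagged P. falciparum DNA-binding domains expressed in E. coli. Bound protein was picked up with Alexa488 anti-GST antibody and scanned at 488 nm.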

Sequence	gcPBM binding intensity (ln)
GACCATATGAATAATGCACACGTTTTAAAATATTAA [CACACA_site5312]	10.23 ± 0.028
AAAAAAATTAAATGGGGTACAATAAGGGTCAAATAT [XGTACX_site8669]	11.6 ± 0.93
TTTGTATAATACATGTGTACGTATTTTTATATAAAT [XGTACX_site8656]	11.6 ± 0.95
GTCGCCAAAAGGTGTACACATAATGCATTATCATAA [CACACA_site6112]	11.7 ± 0.88
TAATAAATAAGACACACACACATATATATATATTAT [CACACA_site1389]	10.01 ± 0.042
TTTTTCATAAAAAAATAAAAAAAATTAACATAGAAA [XGTACX_negctrl_site11]	9.95 ± 0.26
TATATTAAAATTTACTGTACTTTTTTTATTTTAAAA [XGTACX_site4077]	11.6 ± 1.1
AAATAAATCTTATGCACACAAATAATTAATTAAACA [CACACA_site1693]	10.06 ± 0.014
AAAAAAGGTAAAAAAAGTACAAAAAAAAAATTAAAA [XGTACX_site6993]	11.3 ± 0.88
CACTTTTTTTAAATGTGTACGTATATGAAAATATCA [XGTACX_site4854]	11.7 ± 1
ATCATAAAAGTATACACACATACATACATATGTACA [CACACA_site2641]	10.8 ± 0.45
TTTAAATATATTCAATCACACACATTCGTTTTTTTT [CACACA_site7962]	9.77 ± 0.24
TTGGGCATAATGTCATGTACACAAATAATTCTTTAT [XGTACX_site861]	11.5 ± 1
AAAAAAAAAAAAAAAGGTACAGTAAAAAATTCCTCT [XGTACX_site5947]	11.7 ± 0.98
ATATATAACGGGCACACACACATTTACGTATGAATA [CACACA_site1833]	10.7 ± 0.43
TTAAATGAAAAAATATGTACGTATAATAAGAAATAT [XGTACX_site6619]	11.6 ± 0.87
ATAATTCCAAGAATTTCATATATCTGAATTTTAGGT [GTGCAC_negctrl_site283]	9.61 ± 0.2
TTTCTTTTTAAATAGGTGCATATTTTTATAAATATA	10.1 ± 0.38
AATTAACCGTGACACACACACATATAAATATAAATA [CACACA_site7790]	10.3 ± 0.47
ATATATATATATATATGTACTCATATTTTATTATTT [XGTACX_site898]	11.4 ± 0.94
ATGACTTACATATATAGTACTTTGTTTTGGAGTTGC [XGTACX_site94]	10.8 ± 0.45
TTATTAAAACAAAATGTACACACATATAATTTAATG [CACACA_site8193]	11.3 ± 0.73

Sequence	gcPBM binding intensity (ln)
TATTATATTATGTGATGTACATATTTATATAGGCCC [XGTACX_site4746]	11.2 ± 0.8
CATTTAAAATTTGTTTGTACATATATATATATATAT [XGTACX_site6729]	11 ± 0.66
ATAACATAAGGAAATACACACATATATAAGTATATA [CACACA_site778]	10.02 ± 0.021
AAAAAAAAAAAAAAAAGTACATATATATATATAATT [XGTACX_site4437]	11.5 ± 0.86
AAATAAAATAAAAGCACACAAAATGTAAATAATTAT [CACACA_site2775]	10.01 ± 0.035
AAAAAAAATGAAAGGTGTACACATACAAACATAGAA [XGTACX_site3517]	11.7 ± 0.88
TTTATATGTATGAAGTGTACACATATATTGTATTTT [XGTACX_site5731]	11.6 ± 0.82
ATATATTTTCAAAAAAGTAAATCAAAATAAATATAT [TGCATGCA_negctrl_site319]	9.84 ± 0.085
TGTAAATATAAATGTAATAAATATGTAAAAATAAAT [XGTACX_negctrl_site171]	9.79 ± 0.13
TTTATTTTTCCATATGCACACACACCGTATATATAA [CACACA_site8293]	10.3 ± 0.16
AACAATTATTGTAATGCATGCACTGAATATAGAAAG [TGCATGCA_site889]	10.2 ± 0.18
ATCTGACAAAAGTGTACACATATATATATATATATA [CACACA_site4814]	11.7 ± 1.2
TTTATTAATTTATAGTGTACATATTAATAATATATT [XGTACX_site7949]	11.3 ± 0.68
AAAAAGAAAAAAGAAAGTACAAATATACACATTTTT [XGTACX_site3343]	10.9 ± 0.54
ATAATAAATTCTACGCGTACAAAACCATGAACATTA [XGTACX_site7505]	11.7 ± 1.1
GGTAGTTATTATCTCCGTACTTATAAAGAAAAAAGG [XGTACX_site4674]	10.9 ± 0.63
GATAAAATATGTTGCCGTACATATTCATATACTTAA [XGTACX_site4776]	11 ± 0.62
TATATTAATAATAAGTGTACATATATATATATTTTT [XGTACX_site288]	11.3 ± 0.81
TTTTTTTTATTAGTGTGTACGCATTTATTTATACAT [XGTACX_site1599]	11.7 ± 0.88
TATATTTAACATACTTTTTTTTTTTTTTTTTTTTTT [CACACA_negctrl_site938]	10.9 ± 0.45
ATATATATATAGTGTTGTACATTTAAAAATAATATA [XGTACX_site2627]	11.2 ± 0.78
CCAAAAAATATATGTAGTACTACATTATTAAATATG [XGTACX_site5128]	11.6 ± 0.83

Sequence	gcPBM binding intensity (ln)
AATTGTACGTAGGGGTATAAAAGCTTAAAAATGGGG [CACACA_negctrl_site1392]	11.6 ± 0.91
ATATGTTTTAAGTGTACACATATAATGTATTTTGTT [CACACA_site4929]	11.6 ± 0.9
TTTTTTCTTTTTATGTGTACTTATTTTATTTAATAA [XGTACX_site1080]	11.7 ± 1.1
AAAAATGTGCACACGCGTACACACAAAAAAAGAAAA [XGTACX_site4097]	11.5 ± 0.79
ATAAAAAAATAAATAACACACAAAATTACACGAAAA [CACACA_site3620]	10.01 ± 0.049
GTTATTAAAAACGGGTGTACACATATATAAATATAT [XGTACX_site1234]	11.6 ± 0.86
TTTTTCTTACATGAGTGTACACACTTTTTTTCAGAA [XGTACX_site138]	11.7 ± 0.83
ATTCTGAATGTTATGCGTACATATTAATCCTATTTA [XGTACX_site1216]	11.5 ± 0.93
CATATTAGGACAAAGTGTACATATATATATATATAT [XGTACX_site1172]	11.4 ± 0.86
ATTTTTTTATTTTTGTGTACTTATAAGAATATTAAT [XGTACX_site4850]	11.7 ± 1.1
ATTTTTTTTAATTTGTACAAATTTTGTTCACAATTT [CACACA_negctrl_site1301]	10.8 ± 0.4
ATATAATATTACACAAGTACAAAAATTAATACTAAA [XGTACX_site482]	11.1 ± 0.61
TGGTGTTTTTTTTAATGTACTTATAAAATAATACAT [XGTACX_site6574]	11.4 ± 0.83
ATATATATATATATATGTACACATATATGTGTTTGT [XGTACX_site62]	11.4 ± 0.88
GGCATAAATATATGCACACACAAAAAAAAAAAAAAA [CACACA_site59]	10 ± 0.65
ACGTATCAATTTATTGGTACACATAAATATATATAT [XGTACX_site5556]	11.3 ± 0.92
TTTTTATTTTTGTAGTGTACTTTATTTTTTTTGTTT [XGTACX_site8887]	11.6 ± 0.91
AAATGCGCCATGTGTACACATATATATATATATATA [CACACA_site4649]	11.5 ± 0.88
AATATTTATTTTACATGTACTTATTTTTCTTTTAAC [XGTACX_site3631]	11.4 ± 0.88
TTCAAAGGGAAATTAACACACACATATATATATATA [CACACA_site8777]	10.2 ± 0.67
ATAATTAACAAATACACACACACACGCCCACAAAAA [CACACA_site6389]	10.9 ± 0.54
ATTTTTTTACAAAAATGTACACATGAAATATGTAAT [XGTACX_site1372]	11.3 ± 0.69

Sequence	gcPBM binding intensity (ln)
GTTTTAAAACAAATATGTACACATAATATAGGAAAG [XGTACX_site1803]	11.7 ± 0.82
TTTTTATTTTTTAGTAGTACACACTTTTTGAACCTT [XGTACX_site1091]	11.6 ± 0.97
TAAAAAAAAAGAAGCTGTACTAAAAAATTTATATTA [XGTACX_site7408]	11.1 ± 0.81
TATAAAATATATATCTGTACGTATTTTATTTTTTAT [XGTACX_site6257]	11.4 ± 0.88
TATAAACGTATAATATGTACACACACATATATACAA [XGTACX_site1686]	11.3 ± 0.94
GCTTCTTAATATCATACACACATAGATATATTTATA [CACACA_site5676]	9.925 ± 0.078
GTTAATATTTTTGGGGGTACTTAAAAAAAAAAAAAA [XGTACX_site1477]	11.7 ± 0.91
TATTTATAATAGTGTACACAATTATAAACTGAATAT [CACACA_site6041]	11.7 ± 0.89
ATATAAACACTGAATGCATGCACATATATATATATA [TGCATGCA_site940]	10.2 ± 0.26
TTTATACTTTCAAAATGTACATATATATATATATAT [XGTACX_site6241]	11.1 ± 0.63
TATATATATATAACAACACACACAGATCATAAAACT [CACACA_site8670]	10.3 ± 0.27
TTTCATAACAAAAAAGTGCAAAATAGCACGAACATT [GTGCAC_site9703]	10.3 ± 0.16
TTTTGATCATCCAAAATATCTTCATCTGAACTACTA [CACACA_negctrl_site939]	9.84 ± 0.042
TACATAAATACATACACACACATATAACCAATGTAG [CACACA_site5243]	10.3 ± 0.11
ACAAAATTTACAAAATGTACAAAATTTACAAAATAT [XGTACX_site3542]	10.8 ± 0.49
TGAGTTCAACAAAGACGTACAAAACCAAAAATATAA [XGTACX_site8931]	11.6 ± 0.93
TGATTATCCTATATATATTTCATAATGGAAAAAAAT [TGCATGCA_negctrl_site444]	9.89 ± 0.35
CCCCATTTATCTTAAGCATGCCATGGTTTTAGATAT [TGCATGCA_site24]	10.6 ± 0.42
TAACATTAAAATAAAAGTACTTAATAATATTAAGTA [XGTACX_site5920]	11.1 ± 0.87
TTAAAAGATATTACATGTACATATTCAATATATGTA [XGTACX_site5895]	11.1 ± 0.69
AATAATAACTGTAGGTGTACGTAAAAAAAAAATTAT [XGTACX_site3133]	11.7 ± 0.96
ATACATAAATTTTGTACACACAAAAAAAAAAAAGCT [CACACA_site1351]	11.2 ± 0.87
